# The supplement of paper PMC10646978
# ± gives the standard deviation.
# What was measured:
# Settings in all cases: modulator concentration 10 µM
# [1] = system: RAW-Dual (murine macrophage reporter line); assay: NF-kB reporter (SEAP) activity fold change vs agonist alone; higher = enhanced NF-kB activity
# How it was run: (§1)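 In 384-well plates holding 50 000 RAW-Dual murine macrophage reporter cells per well, compound at 10 μM final was pre-incubated for 1 hour at 37 °C, after which a PRR agonist was added overnight. Supernatant SEAP read with QUANTI-Blue at 620 nm absorbance reported NF-κB, and Lucia luciferase read with QUANTI-Luc luminescence reported IRF. Fold change values come from dividing each reporter signal by the mean of agonist-only control wells on the same plate, averaged over replicate plates with propagated errors.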
# [2] = system: RAW-Dual (murine macrophage reporter line); assay: IRF reporter (Lucia luciferase) activity fold change vs agonist alone; higher = enhanced IRF activity
# How it was run: as §1
# [3] = system: RAW-Dual (murine macrophage reporter line); assay: viability score (confluency relative to resting cells, overnight) (fraction); higher = more viable, active = viable (0.7 or more)
# How it was run: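 Compound was added at a final 10 μM to RAW-Dual macrophages in 384-well plates and left overnight. Confluency was imaged with IncuCyte, and two masks were generated in IncuCyte software over all imaged wells. Each viability score is confluency relative to resting cells, and a compound met the cutoff only when both masks were above 70% of resting cells.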
# [4] = agonist: CpG ODN 1826 0.5 ug/mL
Compound,"NF-kB reporter [1, 4]",NF-kB reporter ([1]; agonist: LPS 0.1 ug/mL),NF-kB reporter ([1]; agonist: MPLA […]),IRF reporter ([2]; agonist: 3'3'-cGAMP 10 ug/mL),IRF reporter ([2]; agonist: LPS 0.1 ug/mL),IRF reporter ([2]; agonist: MPLA […]),viability score [3]
COc1ccc(CN2CCN(c3cc(C)nc4c5c(C)cc(C)nc5nn34)CC2)cc1F,1.02 ± 0.08,0.961 ± 0.071,1.06 ± 0.13,1.17 ± 0.037,1.34 ± 0.18,1.42 ± 0.2,0.995 (active)
CN(C)c1ccc(C=NN2C(=O)c3cccc4cccc(c34)C2=O)cc1,1 ± 0.21,1.1 ± 0.092,0.964 ± 0.11,1 ± 0.032,1.28 ± 0.23,1.36 ± 0.17,1 (active)
CC(C)(C)C(=O)C(Oc1ccc(Cl)cc1)n1ccnc1 (configuration not stated),1.3 ± 0.33,0.983 ± 0.33,1.08 ± 0.13,1.07 ± 0.044,1.31 ± 0.36,1.34 ± 0.1,0.892 (active)
CC(C)(C)SCC(O)Cn1c2ccc(Br)cc2c2cc(Br)ccc21 (configuration not stated),0.767 ± 0.06,0.846 ± 0.1,0.91 ± 0.098,0.844 ± 0.039,1.31 ± 0.079,1.4 ± 0.12,0.999 (active)
N[C@@H](Cc1cc(I)c(Oc2cc(I)c(O)c(I)c2)c(I)c1)C(=O)O,0.496 ± 0.045,0.804 ± 0.069,0.908 ± 0.19,0.572 ± 0.044,1.15 ± 0.2,1.23 ± 0.31,1.03 (active)
COc1ccc(CC(=O)Nc2nc(CSCc3ccc(F)cc3)cs2)cc1,0.968 ± 0.057,1.06 ± 0.081,1.08 ± 0.069,0.832 ± 0.036,0.981 ± 0.045,0.968 ± 0.1,0.941 (active)
Cn1nc(CNS(=O)(=O)c2cccc(C(F)(F)F)c2)c2c1CCOC2,1.13 ± 0.34,1.08 ± 0.061,1.02 ± 0.065,0.955 ± 0.035,1.05 ± 0.13,1.12 ± 0.11,1 (active)
O=C1CSC(=S)N1c1ccc(Cl)cc1,0.606 ± 0.049,0.665 ± 0.077,0.854 ± 0.059,0.389 ± 0.059,0.673 ± 0.03,0.869 ± 0.11,0.988 (active)
CC1=C(C)CC2C(=O)N(c3ccccc3C)C(=O)C2C1 (configuration not stated),0.797 ± 0.064,0.889 ± 0.068,1.06 ± 0.12,0.982 ± 0.045,1.35 ± 0.078,1.33 ± 0.15,1.01 (active)
COCCCN1C(=O)C(=Cc2ccc(-c3ccc(Cl)cc3Cl)o2)SC1=S,0.954 ± 0.054,1.01 ± 0.082,0.96 ± 0.036,1.02 ± 0.052,1.01 ± 0.099,0.998 ± 0.25,1 (active)
O=C(COc1ccccc1)N1CCCC1Cn1nccn1 (configuration not stated),0.962 ± 0.09,0.951 ± 0.077,0.923 ± 0.1,0.904 ± 0.049,1.17 ± 0.1,1.06 ± 0.25,0.975 (active)
CC(=O)ON=C1C(C)=C(C#N)C2C1C2(C)C (configuration not stated),1.2 ± 0.096,1.01 ± 0.26,0.874 ± 0.32,0.718 ± 0.18,0.871 ± 0.25,0.857 ± 0.33,1.01 (active)
CC(C)c1cc(-c2n[nH]c(=O)n2-c2ccc3c(ccn3C)c2)c(O)cc1O,0.0963 ± 0.0078,0.155 ± 0.012,0.681 ± 0.062,1.08 ± 0.059,1.22 ± 0.09,1.41 ± 0.12,0.542 (inactive)
O=C1CCc2cc(OCCCCc3nnnn3C3CCCCC3)ccc2N1,1.52 ± 0.27,1.24 ± 0.38,1.18 ± 0.2,1.01 ± 0.043,1.32 ± 0.2,1.32 ± 0.12,0.991 (active)
COC(CNC(=O)CSc1ccc(F)cc1)c1ccc(C)s1 (configuration not stated),1.07 ± 0.33,1.1 ± 0.067,1.05 ± 0.067,0.898 ± 0.03,1.06 ± 0.16,1.11 ± 0.1,0.985 (active)
Nc1ccc(C=Cc2ccccc2)cc1,0.964 ± 0.097,0.776 ± 0.038,0.976 ± 0.034,0.174 ± 0.012,0.857 ± 0.089,0.719 ± 0.056,0.973 (active)
COc1ccc(N(CC(=O)NCCSCc2ccccc2)S(C)(=O)=O)cc1Cl,0.873 ± 0.15,1.06 ± 0.071,0.893 ± 0.068,0.864 ± 0.12,1.08 ± 0.1,0.85 ± 0.18,1.01 (active)
CCCOc1cccc(C(=O)Nc2scc(-c3ccccc3)c2C(=O)OC(C)C)c1,1.79 ± 0.35,1.24 ± 0.16,2.23 ± 0.46,0.635 ± 0.056,0.66 ± 0.22,0.65 ± 0.041,0.883 (active)
O=C(NCCC(CCO)c1ccccc1)c1cccc(Cl)c1 (configuration not stated),1.11 ± 0.068,1.02 ± 0.082,0.946 ± 0.025,0.748 ± 0.027,0.967 ± 0.051,0.984 ± 0.096,1 (active)
O=C(NN=Cc1c(Br)sc2ccccc12)c1cccc(Cl)c1,0.972 ± 0.082,0.88 ± 0.17,1.18 ± 0.056,0.738 ± 0.12,0.952 ± 0.045,1.49 ± 0.1,0.887 (active)
COc1ccccc1C1C(C(C)=O)=C(O)C(=O)N1CCN(C)C (configuration not stated),0.967 ± 0.054,1.07 ± 0.072,0.947 ± 0.057,0.958 ± 0.032,1.48 ± 0.24,1.25 ± 0.12,0.988 (active)
COC(=O)C1=C(C)N(Cc2ccccc2)C(=O)C1=Cc1ccc(C)cc1,0.59 ± 0.048,0.655 ± 0.05,0.749 ± 0.069,0.4 ± 0.02,1.08 ± 0.068,0.948 ± 0.092,0.998 (active)
NCC(=O)O,0.965 ± 0.073,0.999 ± 0.064,0.96 ± 0.021,0.912 ± 0.068,1.02 ± 0.12,1.23 ± 0.21,1 (active)
Cc1ccc(C(=O)NC(Oc2ccc3ccccc3c2)C(Br)(Br)Br)cc1 (configuration not stated),0.799 ± 0.045,1.02 ± 0.092,0.86 ± 0.053,0.598 ± 0.047,1.51 ± 0.12,1.27 ± 0.14,0.998 (active)
O=C(Nc1ccon1)C1CN(C(=O)COc2ccccc2F)C1,1.08 ± 0.18,1.07 ± 0.14,1.04 ± 0.1,1.06 ± 0.042,1.25 ± 0.24,1.33 ± 0.2,0.992 (active)
Cc1cccc2sc(OC3CN(C(=O)Nc4ccccc4C(F)(F)F)C3)nc12,0.912 ± 0.047,1.13 ± 0.089,0.872 ± 0.043,1.12 ± 0.065,1.19 ± 0.19,1.15 ± 0.31,0.981 (active)
